In ChEMBL document CHEMBL3988442, “University of Dundee, Small-Polar-MMV Screening Library” (2021):
About 13,000 (27%) of roughly 48,000 compounds showed an effect of 50% or more. Some of the results follow.

test system: Wolbachia pipientis; experiment: Anti-Wolbachia Cell-Based Screen; type: functional; parameters: scale not given: in the data most compounds retested in dose-response had high values; settings: 5 µM

SMILES | Percent Effect [%]
O=C(NC1CC1)c1cc(C2CC2)nc2onc(C3CCNCC3)c12 | 97.57
CN(C)C(=O)CO[C@H]1CN(Cc2ccc(F)cc2)[C@@H]2CCCO[C@H]12.O=C(O)C(F)(F)F | -2.214
CCN(CCOC)C(=O)CCc1scnc1C | 1.791
Cc1cccc(CS(=O)(=O)CC(=O)N(C)Cc2ccccc2F)c1 | -4.083
CCOc1ncnc2c1CCN(C(=O)CN(C)C)CC2.O=C(O)C(F)(F)F | -0.06996
CSCCC(Nc1nc(C)cc(C)n1)C(=O)NC(C)(C)CO (stereo unspecified) | 99.02
COC(=O)c1cnc(/C=C/c2ccc(C(=O)O)cc2)s1 | -4.44
CN(C)C(=O)CCS(=O)(=O)Cc1cc(Cl)c2c(c1)OCCO2 | 3.114
CN1C[C@@H](N)C[C@H]1C(=O)N1CCC(CCCc2ccccc2)CC1 | 99.37
CS(=O)(=O)c1nccn1Cc1ccc(Cl)cc1 | -5.692
N#Cc1cccc(OC2CCN(C(=O)c3cncc(O)c3)CC2)c1 | -9.362
CCc1cnc(NCc2ccccc2Cn2cccn2)nc1 | 6.664
Cc1cc(F)c2c(c1)CCCN2C(=O)c1cncc(Br)c1 | 14.39
Cc1ccc(C(=O)NCC(O)c2cnn(C)c2)c(Br)c1 (stereo unspecified) | 99.45
OC(CN1CCN(CC2CC2)CC1)c1ccc(Br)cc1 (stereo unspecified) | 16.18
CO[C@@H]1CC[C@@H](NS(=O)(=O)c2cn(C)nc2C)[C@H]1O | 86.74
O=C(C1CC=CC1)N1Cc2nccn2CC(CN2CCCC2)C1 (stereo unspecified) | 16.54
CC(C)n1cnnc1Cn1c(=O)ccc2ccccc21 | -18.72
CCn1nc(C)c(CCNC(=O)C2CCCN(C(=O)N(C)C)C2)c1C (stereo unspecified) | -3.526
COc1cc(N2CC[C@@H]3O[C@@H](c4ccncn4)C[C@H]3C2)ncn1 | -28.63
O=C1CCC(C(=O)NCCOc2cccc(Cl)c2Cl)CN1 (stereo unspecified) | -0.2416
COCCN(CCC#N)S(=O)(=O)c1cc(F)ccc1F | 6.072
COc1ccc(CNC(=O)C2=NN(c3ccc(C)cc3)C(=O)CN2)cc1 | -36.41
CC(=O)N1CCC2(CC1)CC(C(C)C)=NO2 | 118.9

SMILES | Percent Effect [%]
Cc1nnc(CSc2ccc(C(F)(F)F)cn2)o1 | -11.49
CCn1c(CC2CCN(C(=O)c3ccnn3C)CC2)n[nH]c1=O | 13.3
CN1C(=O)CCCC12CCCN(Cc1nccs1)C2.O=C(O)C(F)(F)F (stereo unspecified) | -2.009
CCc1nccn1CCC(=O)N1CC(=O)N(c2ccccc2C)CC1C (stereo unspecified) | -5.04
Cc1cccc(C)c1CNC1(CCO)CCOCC1 | 0.8259
C1CCN(Cc2nnn3c2CN(CC2CC2)CCC3)C1 | 3.513
O=C(O)C(F)(F)F.O=C(O)C(F)(F)F.O=C(c1ccsc1)N1CCC2(CC1)COCCN(Cc1ccncc1)C2 | 15.81
Cc1cc(CCC(=O)N(C)C)nc(C2CCCCN2)n1.Cl.Cl (stereo unspecified) | 123.4
OCCNc1nccc(-c2cn3nccc3nc2C2CCCCC2)n1 | 109.1
CC(C)N1CC[C@H]2[C@H](C[C@@H](Cn3cncn3)N2c2nccs2)C1.O=C(O)C(F)(F)F.O=C(O)C(F)(F)F | 110.1
COc1ccccc1C(=O)Nc1c(F)c(C(=O)N2CCCC2)nn1C | 113.5
CC(C)c1ncncc1C(=O)N1CCN(Cc2cscn2)CC1 | -5.142
CCS(=O)(=O)N1C[C@@H](O)[C@H](Oc2cccc(F)c2)C1 | 115.8
COC[C@@]12CCO[C@@H]1CCN(Cc1ccc(C)s1)C2.O=C(O)C(F)(F)F | -10.75
CC(C)C(=O)N1CCC2(CC1)[C@@H]1CN(C(=O)N(C)C)C[C@@H]1C(=O)N2C | 11.68
COCc1cc(N2C[C@@H](C)[C@](O)(C3CC3)C2)ncn1 | -1.024
O=c1[nH]c2ccccc2cc1CN(Cc1ccccn1)CC1CCCO1 (stereo unspecified) | 7.522
Cc1ncc2c(n1)CCN(C(C(N)=O)c1ccccc1)C2 (stereo unspecified) | -10.42
COc1ncccc1CN1CCn2c(C(=O)N3CCCC3)cnc2C1.O=C(O)C(F)(F)F.O=C(O)C(F)(F)F | -2.628
O=C1NC2(CCN(C(=O)c3ccnnc3)CC2)CC1c1ccccc1 (stereo unspecified) | 95.48
CNC(=O)c1ccc(CNCc2ccc(SC)c(OC)c2)cc1 | -3.705
O=C1CCCN1c1cccc(CNCc2cc(F)ccc2F)c1 | -5.013
Cc1ccc(C(=O)NCCC(C)C)cc1NS(C)(=O)=O | -0.7863
O=C1CN(Cc2cn(C3CCN(C4CSCCSC4)CC3)nn2)CCN1 | 9.418

SMILES | Percent Effect [%]
CC1CCN(C(=O)[C@@H]2C[C@@H]3CCN(CC4CCOCC4)C[C@@H]3O2)CC1.O=C(O)C(F)(F)F | -4.888
Cn1nc2c(cc1=O)CN(c1nc3ccccc3s1)CC2 | 9.519
Cc1c[nH]nc1C1CCN(C(=O)C2CCC2)CC1 | 187.6
CC1c2ncc(COCC3CC3)n2CCN1S(=O)(=O)N(C)C (stereo unspecified) | -6.883
COCCOc1ncccc1-c1noc([C@@H]2CCCN2C2CCC2)n1 | -10.03
O=C(NC1CCN(c2cccc(C(F)(F)F)n2)CC1)C1CC1 | -2.588
Cc1ccc(CN2CC[C@H]3OCC[C@@]3(COCC(=O)N(C)C)C2)s1.O=C(O)C(F)(F)F | -46.75
O=C(C1CCCCC1)N1C[C@@H]2CCN(c3cnccn3)C[C@@H]2C1.O=C(O)C(F)(F)F | 86.55
O=C(Cc1cnn(-c2ccccc2)n1)NC1CCOCC1 | 19.75
CN(C)c1ncccc1NC(=O)COCC1CC1 | 7.684
CC(NC(=O)NCc1ccccc1Cl)c1ccccn1 (stereo unspecified) | 111.7
CC(=O)N1CCC(C(=O)NC2CC(C)(C)Oc3cc(C)ccc32)CC1 (stereo unspecified) | -7.853
O=C(NCc1ccccn1)C1CN(c2nc3ccccc3s2)CCN1 (stereo unspecified) | 4.696
CCOC(=O)CN1C(=O)CN(S(C)(=O)=O)CCC(OC)c2ccccc21 (stereo unspecified) | 83.87
Cc1nc(C)n(CC2CN(CC(=O)NC3CCCC3)CCO2)n1 (stereo unspecified) | 112.4
CNC(=O)[C@@]12CCO[C@@H]1CCN(Cc1ccc3c(c1)OCO3)C2.O=C(O)C(F)(F)F | 92.17
CC(C)CN1CCS(=O)(=O)[C@@H]2CCN(S(=O)(=O)C3CC3)CC[C@@H]21.O=C(O)C(F)(F)F | 4.008
COc1c(CNC2CCN(C(C)(C)C)CC2)c(C(C)C)nn1C | 2.143
CNc1cccc(C2CCCN(C(=O)c3cccnc3)C2)n1 (stereo unspecified) | 119.9
Cc1cc(NCC2CC(=O)Nc3ccccc32)nc(C)n1 (stereo unspecified) | 2.28
COCCN1C(=O)CC[C@]12CC[C@@H](NCc1cccc(C)n1)CC2.O=C(O)C(F)(F)F | -11.86
COc1cccc(C(=O)N(C)C(C)c2c(C)n[nH]c2C)c1OC (stereo unspecified) | -15.68
CNS(=O)(=O)CCNC(=O)[C@@]12CNC[C@@H]1CN(C1CCCC1)C2 | -0.715
